Screens: PubChem, National Center for Advancing Translational Sciences (NCATS)
B2AR arrestin: recruits beta-arrestin to the human beta2-adrenergic receptor; Potency, µM (series often up to 46.1 µM), hits mostly activators; 0.02% of 330,000 active; P07550; beta-arrestin recruitment to beta2AR, cell-based reporter; also: nearly all actives have a fitted effect of over 65% in size
Target sequence (P07550 whole entry, looked up): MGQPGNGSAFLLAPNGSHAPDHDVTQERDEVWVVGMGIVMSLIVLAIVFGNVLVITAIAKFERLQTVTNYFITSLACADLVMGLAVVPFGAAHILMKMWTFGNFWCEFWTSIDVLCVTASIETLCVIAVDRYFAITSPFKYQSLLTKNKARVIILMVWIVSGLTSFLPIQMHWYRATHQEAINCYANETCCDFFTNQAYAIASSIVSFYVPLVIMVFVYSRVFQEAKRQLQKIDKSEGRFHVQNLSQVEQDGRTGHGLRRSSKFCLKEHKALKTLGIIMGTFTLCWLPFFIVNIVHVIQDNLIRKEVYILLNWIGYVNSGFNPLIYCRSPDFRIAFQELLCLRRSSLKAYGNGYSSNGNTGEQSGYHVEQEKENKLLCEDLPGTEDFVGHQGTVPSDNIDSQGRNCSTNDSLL
Gal4-VP16 FLuc: counter-screen for ROR gamma inhibitors: Gal4-VP16 reporter; 3.5% of 310,000 active; Potency, µM (top dose mostly 53.6 µM), actives largely listed as inhibitors; Drosophila S2 Gal4-VP16 UAS-luciferase, luminescence, 20 h;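 also: Gal4-VP16 expression switched on by copper sulfate through the metallothionein promoter; nearly all actives have a fitted effect of over 50% in size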
ELG1 DNA repair: blocks ELG1-dependent DNA repair in HEK293T cells. HEK293T ELG1-luciferase reporter, luminescence, 16 h; DNA damage induced by 5-fluorouridine. Potency, µM (titrated, usually from 46.1 µM), actives largely listed as inhibitors. AID 504467. 2.3% of 330,000 active; also: nearly all actives have a fitted effect of over 55% in size
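In this reporter screen, reduction of luminescence relative to DMSO vehicle indicated activity. Compounds and 5-fluorouridine were added together to 2,000 cells per well, incubated for 16 hr at 37 °C, then developed with ONE-Glo.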
TSHR antag: antagonists of human thyroid stimulating hormone receptor; activity change, negative = inhibition, % at 11.5 µM; 0.2% of 330,000 active; TSHR-expressing cells, TSH-stimulated cAMP HTRF, 2 h; stronger effect = lower value; P16473;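 active = activity change below a set negative limit, meaning inhibition stronger than a set level, cut at about -70% in these data; inconclusive = activity change between two set negative limits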
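TSHR-expressing cells were treated with compounds, then stimulated with TSH at EC80 (4nM final) for 2 hours at 37 deg C. Cellular cAMP was measured by HTRF competition between lysate cAMP and cAMP-d2 for a cryptate-labelled anti-cAMP antibody.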
RORgamma inh: blocks mouse ROR gamma transcriptional activity; Drosophila S2 Gal4-RORgamma UAS-luciferase reporter, 20 h; Potency, µM (top dose mostly 53.6 µM), hits mostly inhibitors; 5.4% of 310,000 active; also: nearly all actives have a fitted effect of over 60% in size
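Drosophila Schneider cells stably carrying a metallothionein-driven Gal4 DBD–ROR gamma fusion and a UAS-Photinus luciferase reporter were exposed to compound for 1 hr, then induced with copper sulfate (700 uM final) for 20 hr at ambient temperature before luminescence reading.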
Each line names hits and unclear results; the compound was inactive in the other large screens. Hits are enriched below; roughly 7.5% of the tested compounds scored in any of these assays. Unless noted, calls follow the shape of the dose curve; as a rule, active = well fitted curve in the direction sought with a large enough effect; inconclusive = small, poorly fitted or top-dose-only effect, or another doubt; inactive = no such curve, though single readings can be large; an effect the other way counts as inactive or inconclusive.

O=C(Nc1nc(-c2ccccn2)cs1)c1ccc([N+](=O)[O-])o1	Gal4-VP16 FLuc inconclusive, ELG1 DNA repair inconclusive, RORgamma inh inconclusive
CC(C(=O)NCc1cccs1)N1CCN(S(=O)(=O)c2ccc3c(c2)OCCCO3)CC1 (centres undefined)	none (no result: Gal4-VP16 FLuc, RORgamma inh)
COc1ccc(Nc2nc(N)nc(CSC(=S)N3CCCCC3)n2)cc1	Gal4-VP16 FLuc inconclusive, ELG1 DNA repair inconclusive, RORgamma inh inconclusive
CCOC(=O)C(=O)N/N=C/c1ccco1	ELG1 DNA repair inconclusive
Cc1nc2ccc(NC(=O)c3ccccc3)cc2s1	ELG1 DNA repair inconclusive
Cc1csc(NC(=O)CCNC(=O)c2ccccc2Cl)n1	none
COc1ccccc1N1C(=O)CC(Sc2nc(C)cc(C)n2)C1=O (centres undefined)	RORgamma inh 11µM
COc1ccc(C2=Nn3c(nnc3-c3ccccc3C)SC2)cc1OC	none (no result: B2AR arrestin, ELG1 DNA repair, TSHR antag)
CC1=C(C(=O)OC2CCCCC2)C(c2cccnc2)n2nnnc2N1 (centres undefined)	Gal4-VP16 FLuc 16µM
COc1cc(C(=O)NCCNC(=O)c2cnccn2)cc(OC)c1OC	ELG1 DNA repair inconclusive, TSHR antag -82
O=C(CN1C(=O)c2ccccc2S1(=O)=O)c1cccc(Br)c1	RORgamma inh inconclusive
Cc1ccccc1OCC(=O)N/N=C/c1cccc2cccnc12	Gal4-VP16 FLuc 14µM, RORgamma inh 11µM
CC[C@H](C)[C@@H]1NC(=O)[C@H](Cc2ccc(O)cc2)NC(=O)[C@@H](N)CSSC[C@@H](C(=O)N2CCC[C@H]2C(=O)N[C@@H](CC(C)C)C(=O)NCC(N)=O)NC(=O)[C@H](CC(N)=O)NC(=O)[C@H](CCC(N)=O)NC1=O	none (no result: B2AR arrestin, ELG1 DNA repair, TSHR antag)
O=C(NCCNC(=O)c1cnccn1)c1ccc(Cl)c(Cl)c1	none
CCN1C(=O)C(CC(=O)Nc2c(C)cccc2C)Nc2cc(S(=O)(=O)N(C)C)ccc21 (centres undefined)	none
Cc1cccc(/C=C2\Sc3ccc(C(=O)NCC4CCCO4)cc3N(C)C2=O)c1 (centres undefined)	ELG1 DNA repair inconclusive
CNC(=S)N(CCc1c(C)[nH]c2ccccc12)Cc1cccnc1	none
O=C(Nc1nc(-c2ccc(Cl)s2)cs1)c1ccccc1	Gal4-VP16 FLuc inconclusive
CCOc1ccccc1NC(=S)N1CCN(c2ccccc2F)CC1	Gal4-VP16 FLuc 14µM, RORgamma inh inconclusive
COc1ccccc1C1CC(=O)Oc2cc3c(cc21)OCO3 (centres undefined)	none (no result: B2AR arrestin, ELG1 DNA repair, TSHR antag)
O=S(=O)(N1CCCCC1)N1CCN(CC(O)COc2ccc3cc(Br)ccc3c2)CC1 (centres undefined)	ELG1 DNA repair 13µM
CC(C)Cc1c2c([nH]c(=S)c1C#N)CCCC2	Gal4-VP16 FLuc inconclusive, RORgamma inh 6.3µM
CN(C)c1ccc(S(=O)(=O)N2CCCCC2)cc1NC(=O)CN1C(=O)NC2(CCCC2)C1=O	none (no result: Gal4-VP16 FLuc, RORgamma inh)
COC(=O)c1ccc(C(NC(=O)OCc2ccccc2)/C(=C/[C@@H](C)C(=O)NCCF)c2cccnc2)cc1 (some centres undefined)	none (no result: B2AR arrestin, ELG1 DNA repair, TSHR antag)
N#CC1=C(N)Oc2cc(N)ccc2C1c1cccc(F)c1 (centres undefined)	ELG1 DNA repair 2.9µM
COc1ccc(OC)c(-c2nc(CN3CCN(C(=O)c4ccco4)CC3)c(C)o2)c1	none
Cc1ccc(OCC(=O)N/N=C/c2cn(C)c3ccccc23)cc1	none
Cc1ccc(Cn2c(O)c(N=NC(=S)Nc3ccccc3F)c3ccccc32)cc1	Gal4-VP16 FLuc 7.08µM, ELG1 DNA repair 5.17µM, RORgamma inh 3.98µM
COc1cc2c(cc1OC)-c1cc(=Nc3c(C)cc(C)cc3C)n(C)c(=O)n1CC2	none (no result: B2AR arrestin, ELG1 DNA repair)
COc1cc(OC)cc(C(=O)Oc2c(CN3CCOCC3)cc(Cl)c3cccnc23)c1	B2AR arrestin 4µM, Gal4-VP16 FLuc 3.2µM, ELG1 DNA repair 16µM, RORgamma inh 4.5µM
COc1ccc(Nc2nc(C(=O)N3CCc4ccccc4C3)cs2)cc1	none
CCCCN(CC)c1nc(C)nc2c1c(C)c(C)n2-c1c(C)cc(C)cc1C	Gal4-VP16 FLuc inconclusive, RORgamma inh 2.2µM (no result: B2AR arrestin, ELG1 DNA repair, TSHR antag)
CCS(=O)(=O)c1nc(S(=O)(=O)c2ccc(Cl)cc2)c(N2CCC(O)CC2)s1	none
COc1cc(/C=C2/SC(=S)N(Cc3ccccc3)C2=O)ccc1OCC(=O)O	ELG1 DNA repair inconclusive
COc1ccc(OC)c(NC(=S)N(CCc2c(C)[nH]c3ccc(C)cc23)Cc2cccs2)c1	RORgamma inh 10µM
O=C(CN1C2CCCC1CC(NC(=O)C1CCCCC1)C2)Nc1ccccc1C(F)(F)F (centres undefined)	Gal4-VP16 FLuc inconclusive, ELG1 DNA repair 15µM, RORgamma inh inconclusive
Cc1ccc(NC(=O)c2cc3c(s2)CCCC3)cc1	ELG1 DNA repair inconclusive, RORgamma inh inconclusive
CC1(C)CC[C@]2(C(=O)O)CC[C@]3(C)C(=CCC4[C@@]5(C)CC[C@H](O)C(C)(C)C5CC[C@]43C)C2C1 (some centres undefined)	RORgamma inh 6.3µM
O=S(=O)(Nc1cc(S(=O)(=O)N2CCOCC2)ccc1Cl)c1ccccc1	none (no result: Gal4-VP16 FLuc, RORgamma inh)
Nn1c(-c2ccc(F)cc2)nc2ccccc2c1=O	none
O=C(COc1cccc(Br)c1)NN=C1c2ccccc2-c2ccccc21	Gal4-VP16 FLuc inconclusive, RORgamma inh 20µM
COc1ccccc1C(=O)N1CCN(CCNC(=O)C(=O)Nc2ccc(Br)c(C)c2)CC1	ELG1 DNA repair inconclusive
Cc1ccc(NS(=O)(=O)c2c(C)[nH]c(C)c2C(=O)N2CCCCC2)cc1Cl	none
COc1cc(/C=C/C2=NC(=O)C(C)(C)O2)ccc1O	ELG1 DNA repair 26µM
C(=C\c1ccc2ccccc2n1)/c1ccccc1	ELG1 DNA repair inconclusive
C[C@@]12C=Cc3occc3[C@H]1CC[C@]13CC(=O)[C@@H](CC[C@H]12)C3	none (no result: B2AR arrestin, ELG1 DNA repair, TSHR antag)
CC12COC3(C(=O)Nc4ccc(Cl)cc4)CC1CCC32C (centres undefined)	ELG1 DNA repair inconclusive
Cn1nc(C(=O)Nc2nc(-c3ccccn3)cs2)c2ccccc2c1=O	ELG1 DNA repair inconclusive (no result: Gal4-VP16 FLuc, RORgamma inh)
O=C(COc1ccc2ccccc2c1Br)NC(=S)Nc1cccc(CO)c1	Gal4-VP16 FLuc 10µM, ELG1 DNA repair inconclusive, RORgamma inh 7.94µM
Nc1c(C(=O)Nc2cccc(C(=O)O)c2)sc2nc3c(cc12)CCCC3	Gal4-VP16 FLuc 3.2µM, ELG1 DNA repair inconclusive, RORgamma inh 2.8µM
CCCCN(CCCC)C(=O)CSc1nnc(-c2cc(OC)c(OC)c(OC)c2)o1	ELG1 DNA repair 10µM
Cc1cccc(-c2nc3cc(NC(=O)C4CCCO4)ccc3o2)c1 (centres undefined)	Gal4-VP16 FLuc inconclusive, ELG1 DNA repair inconclusive, RORgamma inh 0.28µM
COc1ccccc1/C=C\C(=O)OC[C@@H]1CCCN2CCCC[C@H]12	none (no result: B2AR arrestin, ELG1 DNA repair, TSHR antag)
Cc1ccn2c(C(=O)NN=C3CCN(C)CC3)c(C)nc2c1	none
